In PubChem BioAssay (NCI) one finds growth data, which are given here for 40 molecules.

About 83,000 compounds went through this panel and 20% of them were active in at least one assay; those are over-represented in the sample as a whole.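 Treatment: one concentration, 48 hours, 96-well format. Scoring: percent growth, with anything below 10 considered active.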 A number with no mark means an inactive call. Calls of active or inactive are those of the source.

The experiment concerns HL-60(TB) leukemia. As to the kind of experiment: NCI-60 one-dose screen, 48 h (100 = growth as untreated, 0 = no growth, -100 = all killed). The settings on record: 10 µM unless noted. As to the method: Growth inhibition of the HL-60(TB) human tumor cell line is measured as a screen for anti-cancer activity. Cells are grown in 96 well plates and exposed to the test compound for 48 hours. Compounds are tested at a single concentration, which is 10^-5 M for most compounds. The reported endpoint is percent growth (GI% or GIPRCNT), where numbers from 0 - 100% represent growth inhibition, and numbers from -100% - 0 represent cell death. For example, a value of 40 represents 60% growth inhibition. A value of 0 means no net growth occurred over the course of the experiment. A value of -40 indicates 40% of cells at the beginning of the experiment died by the end of the experiment. A value of -100 means all cells are dead at the end of the experiment.
NCI-60 Human Tumor Cell Lines Screen was performed using the standard one-dose NCI protocol, which is described in more detail at https://dtp.cancer.gov/discovery_development/nci-60/default.htm.
Compounds with GIPRCNT values below 10 were considered active. Activity score was based on GIPRCNT using the following formula: […]
Score is 0 for GIPRCNT values of 100 or above, 50 for GIPRCNT values of 0, and 100 for GIPRCNT values of -100.
Regarding `CCCn1cnc2c(c1=N)C(c1ccc(F)cc1)c1sc3c(CC)cccc3c1O2` (stereo not given), the growth is -36.4% (active).

On to `CS(=O)(=O)c1ccc(/C(=N/N=C(N)N)c2ccc(Cl)cc2)cc1`, for which the growth was 80%.

In the case of `CN1CCN(Cc2ccc(/C=N/Nc3ccnc4cc(Cl)ccc34)cc2)CC1`, the growth is 72.4%.

Take `C/C(=C(/C)C1CC1CCN(C(=O)c1ccccn1)S(=O)(=O)c1ccc(C)cc1)C1CCCCC1` (stereo not given): the growth was 97.4%.

For `O=C(CCl)Nc1ccc(NC(=O)c2cc(Cl)ccc2O)c(Cl)c1`, the growth is 49.3%.

For `O=S(=O)(Oc1ccc(-c2nnc(Nc3ccccc3)s2)cc1)C(F)(F)C(F)(F)C(F)(F)C(F)(F)C(F)(F)C(F)(F)F`, the growth is 70.6%.

For the molecule `CN1C(=O)/C(=C/C=C/c2ccco2)SC1=S`, the growth is 99.6%.

On to `CCOP(=O)(OCC)OC[C@]12CC[C@@H](C)[C@H](C)C1C1=CC[C@@H]3[C@@]4(C)CCCNC(C)(C)[C@@H]4CC[C@@]3(C)[C@]1(C)CC2` (stereo not given in full), for which the growth is -67.7% (active).

Turning to `CC(C)(C)c1cc(NC(=O)Nc2ccc(-c3cn4c5c(sc4n3)CCc3c[nH]cc3-5)cc2)no1`, the growth is 9.58% (active).

Turning to `Cc1ccc2c(n1)C(=O)C(Cl)=C(Nc1cccc(C(F)(F)F)c1)C2=O`, the growth was 32.3%.

As to `Nc1cc(-c2c[nH]c3ccc(Br)cc23)nc2cc(-c3c[nH]c4ccc(Br)cc34)nn12`, the growth was 9.1% (active).

Turning to `COc1cc(/C=C2\SC(=O)NC2=O)ccc1OCC(=O)Nc1ccc(C(=O)/C=C/c2cc3ccccc3nc2Cl)cc1`, the growth was 93.7%.

As to `O=C1CCCC2=C1C(c1c[nH]c3ccc(Br)cc13)Cc1cc(Br)ccc1N2` (stereo not given), the growth was 12.9%.

Regarding `CCOC(=O)c1c(NC(=O)c2ccc(F)cc2F)sc2c1CCC(=O)C2`, the growth is 91.9%.

Regarding `O=C1[C@H]2Cc3c([nH]c4ccccc34)[C@@H](c3c(Cl)cccc3Cl)N2C(=O)CN1C1CCN(Cc2ccccc2)CC1`, the growth was 65.7%.

As to `CC1=CC(=O)CC(C)(C)[C@@]1(O)/C=C/C(C)=C\C(=O)O`, the growth is -41.9% (active).

`O=C1[C@@H]2Cc3c([nH]c4ccccc34)[C@H](c3ccc(Br)cc3)N2C(=O)CN1C1CCN(Cc2c(Cl)cccc2Cl)CC1`: the growth is -79% (active).

On to `O=C1[C@@H]2Cc3c([nH]c4ccccc34)[C@H](c3ccc(Cl)cc3)N2C(=O)CN1C1CCN(Cc2ccccc2)CC1`, for which the growth is 17.6%.

Take `Cc1ccc(-c2cc(-c3ccc(N(C)C)cc3)n3c(n2)nc2ccccc23)cc1`: the growth is 67.1%.

Take `Oc1ccc(CSc2nnc(-c3ccc(Br)cc3)n2-c2ccccc2)c2cccnc12`: the growth was 27.5%.

Regarding `CCC(=C(c1ccc(OCCN2CCCCCC2)cc1)c1ccc(OCCN2CCCCCC2)cc1)c1ccc(Cl)cc1`, the growth is -38.8% (active).

For the molecule `CCCC(=O)NC(c1cccnc1)c1cc(C(C)=O)c2cccnc2c1O` (stereo not given), the growth is 24.9%.

As for `O=C(CN1C(=O)CSC1=O)Nc1ccc(C(=O)/C=C/c2cc3ccccc3nc2Cl)cc1`, the growth was 71.9%.

Turning to `Cc1ccc(C(=O)Nc2ccc(CNCCN3CCNCC3)c(C(F)(F)F)c2)cc1C#Cc1cnc2cccnn12`, the growth is -54.7% (active).

For `O=C(/C=C/c1cn(-c2ccccc2)nc1-c1ccc(Cl)cc1)c1cc2ccccc2oc1=O`, the growth was 85.6%.

`CC(=O)Nc1ccc(NC(=O)Nc2cccc(-c3nc(-c4ccc(NC(=O)c5cccs5)cc4Cl)no3)c2)cc1C(F)(F)F`: the growth is 5.88% (active).

Regarding `COc1ccc(C2CC(c3ccc(Nc4nc(NCCO)nc(Nc5ccc(Cl)cc5)n4)cc3)=Nc3c(N)nc(N)nc3N2)cc1` (stereo not given), the growth was 36.6%.

Take `O=C1c2c(O)cc(O)cc2O[C@@H](c2ccc(O)cc2)[C@@H]1c1c(O)cc(O)c2c(=O)cc(-c3ccc(O)c(O)c3)oc12`: the growth was 103%.

In the case of `CCOC(=O)c1cccc(NC2=C(Cl)C(=O)C(C)=C(C)C2=O)c1`, the growth is 31.2%.

For `O=c1[nH][nH]c(-c2ccc(F)cc2)c1-c1nc2ccccc2s1`, the growth was 103%.

For the molecule `COc1ccc(NCc2cn(-c3ccc(C(=O)O)cc3)nc2-c2cc(C(F)(F)F)cc(C(F)(F)F)c2)cc1`, the growth was 90.6%.

Turning to `CN1CCN(Cc2ccc(NC(=O)c3cncc(C#Cc4[nH]nc5ncncc45)c3)cc2C(F)(F)F)CC1`, the growth was 21.5%.

Regarding `CN1CCN(Cc2ccc(NC(=O)c3cncc(C#Cc4cnc5ccc(N6CCOCC6)nn45)c3)cc2C(F)(F)F)CC1`, the growth was -40.8% (active).

`C#C[C@]1(O)CC[C@H]2[C@@H]3CC=C4c5sc(Nc6ncccc6C)nc5CC[C@]4(C)[C@H]3CC[C@@]21C`: the growth was -29.6% (active).

As for `Cc1nn(-c2ccc(Cl)cc2)c(C)c1N=Nc1ccc2oc(=O)ccc2c1`, the growth is 93.5%.

In the case of `Cc1[nH]c(C(=O)Nc2ccc(S(=O)(=O)N3CCCCC3)cc2OCCOCCOCCOCCOCCOCCOCCOCCOCCOc2cc(S(=O)(=O)N3CCCCC3)ccc2NC(=O)c2[nH]c(C)c3c2CCCCC3=O)c2c1C(=O)CCCC2`, the growth was 10.7%.

Regarding `COc1ccc([C@H]2[C@H](O)C(=O)N2c2cc(OC)c(OC)c(OC)c2)cc1F`, the growth is -13% (active).

For the molecule `N#C/C(=C\c1ccc(N2CCCCC2)cc1)C(=O)Nc1sc2c(c1C#N)CCC2`, the growth was 98.7%.

For the molecule `Oc1ccc(-c2nnc(SCc3ccc(O)c4ncccc34)o2)cc1`, the growth is 5.77% (active).

Consider `O=S(=O)(NCCCNc1nccc(-c2[nH]c(-c3ccccc3)nc2-c2ccc(F)c(O)c2)n1)c1ccccc1`, for which the growth is 90.6%.
